An excerpt weighted towards active compounds, which were near 3.2% of everything screened.
FAK blocker – FAK (human) kinase inhibition; biochemical FAK kinase activity assay; inhibition, %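 (tested at 7 µM)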; 97,000 tested, 0.84% active; AID 727; in the data active = inhibition above about 19%
ERa coact pot – ER-alpha (human) coactivator binding potentiation; P03372; coactivator binding (% of control), % at 25.6 µM; TR-FRET ERalpha-LBD/SRC-Cy5 coactivator binding, 2 h; 100 = basal binding, no effect; 86,000 tested, 1.3% active; in the data active = activity above about 200%;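 also: binding measured in presence of low estradiol as agonist stimulus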
Target sequence (P03372 whole entry, looked up, the tested form may be a part): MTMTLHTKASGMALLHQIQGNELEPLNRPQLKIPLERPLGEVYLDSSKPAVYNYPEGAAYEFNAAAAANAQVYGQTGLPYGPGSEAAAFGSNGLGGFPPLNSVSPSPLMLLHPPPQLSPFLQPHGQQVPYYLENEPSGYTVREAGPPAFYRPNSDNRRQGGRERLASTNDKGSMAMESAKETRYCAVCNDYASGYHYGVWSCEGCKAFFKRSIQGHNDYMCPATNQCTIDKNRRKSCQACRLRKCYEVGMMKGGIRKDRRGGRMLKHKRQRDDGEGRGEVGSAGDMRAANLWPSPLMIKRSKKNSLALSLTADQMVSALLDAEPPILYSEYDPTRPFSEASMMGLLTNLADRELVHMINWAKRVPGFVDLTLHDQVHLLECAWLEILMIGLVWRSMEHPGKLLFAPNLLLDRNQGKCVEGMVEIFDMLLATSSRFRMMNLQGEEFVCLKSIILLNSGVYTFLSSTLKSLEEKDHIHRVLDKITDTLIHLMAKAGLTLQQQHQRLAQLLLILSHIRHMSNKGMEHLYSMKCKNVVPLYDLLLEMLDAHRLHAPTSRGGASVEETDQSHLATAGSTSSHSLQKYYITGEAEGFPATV
ERa coact inh – blocks coactivator binding to human estrogen receptor alpha | P03372 | TR-FRET ER-alpha LBD / SRC-1 peptide, estradiol-bound | inhibition, % at 25.6 µM | 86,000 tested, 1.7% active | AID 629; in the data active = inhibition above about 50%
ERb coact inh – ER-beta (human) coactivator binding inhibition. Q92731. TR-FRET ER-beta LBD / SRC1-Cy5 peptide binding; receptor agonist-loaded with 1 µM estradiol. 86,000 tested, 1.3% active. AID 633. inhibition, % at 25.6 µM;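 active = compounds whose percent inhibition of the receptor-coactivator binding signal exceeds about 50% in the single-dose screen, limit read from the data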
Hits are given with their value; 0 = inactive; - = no result given; [ ] = dose if it differs, or a comment.

SMILES	FAK blocker	ERa coact pot	ERa coact inh	ERb coact inh
O=C(Cn1cnc2sc(-c3ccccc3)cc2c1=O)NCCc1ccccc1	0	213[fluorescence artefact?]	0	0
CCOc1ccc2noc3c2c1C(=O)c1ccccc1-3	0	-	-	-
Cc1ccc(C(=O)Nc2nc3ccccc3c(=O)s2)cc1	0	0	0	60.3
COc1ccc(C(=O)CSc2nc(N)nc(SC)c2C#N)cc1	0	480[fluorescence artefact?]	0	0
CCOc1cc2[nH]c(=O)n(CCc3ccc(OC)c(OC)c3)c(=O)c2cc1OCC	0	0	0	0
COc1cccc2cc3c(=O)n(-c4ccccc4)nc-3oc12	0	0	99[fluorescence artefact?]	81
COc1ccc(OC)c(NC(=O)C2C3CCC(O3)C2C(=O)O)c1 (configuration not stated)	0	0	0	0
COc1nnc(-c2ccc(C)c(S(=O)(=O)NCCO)c2)c2ccccc12	0	0	58	64[fluorescence artefact?]
c1cncc(-c2nc(Oc3ccc(-c4nnco4)cc3)c3c4c(sc3n2)CCCC4)c1	-	258[fluorescence artefact?]	0	0
CC(=O)Nc1nc(C=C(Cl)Cl)cs1	-	0	65	61[fluorescence artefact?]
O=C(O)C1Nc2c(O)cccc2C2C=CCC12 (configuration not stated)	-	0	99[fluorescence artefact?]	99[fluorescence artefact?]
O=C(Nc1cccc(-c2nnc(-c3ccccc3)o2)c1)c1ccc(Br)o1	0	0	0	0
O=C(CSc1nc2c(sc3ccccc32)c(=O)n1Cc1ccco1)NCC1CCCO1 (configuration not stated)	0	279[fluorescence artefact?]	0	0
Cc1c(/C=N/n2cnnc2)c2ccccc2n1CCOc1ccc(Cl)cc1	0	0	53	0
Cc1ccc(NC(=O)CSCCc2ccccn2)nc1	0	0	0	0
O=C(Nc1ccc2c(c1)OCO2)C1Cc2ccccc2CN1S(=O)(=O)c1cccs1 (configuration not stated)	0	0	79[fluorescence artefact?]	0
COc1cc(NS(=O)(=O)c2ccc(N/C=C(\C#N)c3nc4cc(Cl)ccc4o3)cc2)nc(OC)n1	0	-	-	-
N#Cc1c(SCC(N)=O)nc2c(c1-c1ccc(O)cc1)CCCC2	0	0	0	0
Cc1cc(=O)oc2cc(OCC(=O)Nc3nnc(C(C)C)s3)ccc12	0	488	0	0
CSc1ccc(C2C(C#N)=C(N)Oc3c2ccc(=O)c2c(C)oc(C)c32)cc1 (configuration not stated)	0	0	78	58
O=S(Cc1cc(Oc2ccccc2)nc(-c2ccccc2)n1)c1ccccc1 (configuration not stated)	0	-	-	-
CCNc1ccc2noc3c2c1C(=O)c1ccccc1-3	49	0	0	0
Cn1c(-c2ccc(F)cc2)cnc1SCC(=O)Nc1ccccc1N1CCOCC1	0	0	0	0
CN(C)c1nccc(Nc2ccccc2)c1C#N	0	0	99[fluorescence artefact?]	0
CCC(C)C(NC(=O)c1ccccc1NC(=O)c1ccco1)C(=O)NC1CCCCC1 (configuration not stated)	-	0	56[fluorescence artefact?]	0
SMILES	FAK blocker	ERa coact pot	ERa coact inh	ERb coact inh
COc1ccc(-c2nn(C)c(=O)c3ccccc23)cc1NC(=O)Cn1nc(-c2ccccc2)c2ccccc2c1=O	0	290[fluorescence artefact?]	0	0
O=C(CN(Cc1ccccc1)S(=O)(=O)c1ccc(Br)cc1)NCc1ccco1	0	0	0	0
CN1C(=O)/C(=C/c2cc(N=Nc3ccccc3)ccc2O)SC1=S	0	-	-	-
COc1cc(C(=O)Nc2cc(-c3nc4cc(C)ccc4o3)ccc2C)cc(OC)c1OC	0	0	74[fluorescence artefact?]	60[fluorescence artefact?]
CCOC(=O)Cc1csc(SCc2nc3ccccc3c(=O)[nH]2)n1	0	0	0	0
CC(=O)C1=C(C)NC(SCC(=O)c2ccc(-c3ccccc3)cc2)=C(C#N)C1c1cccnc1 (configuration not stated)	0	355[fluorescence artefact?]	0	0
CCC(=O)N1CCn2c1nc1ccccc12	0	0	0	55[fluorescence artefact?]
CC(C)NC(=O)C1CC(=O)N(c2ccc(F)c(Cl)c2)C1 (configuration not stated)	0	0	0	0
CCN(CC)CCN(CC)Cc1ccccc1Br	0	0	0	0
OC(CN1CCN(c2ccccc2)CC1)Cn1c2ccccc2c2ccccc21 (configuration not stated)	0	270[fluorescence artefact?]	0	0
Nc1ccc2nc(-c3cccs3)[nH]c2c1	0	0	0	56[fluorescence artefact?]
Cn1c(SCC(=O)Nc2cccc(Br)c2)nnc1-c1cc2ccccc2o1	0	631[fluorescence artefact?]	0	0
COC(=O)c1ccc(S(=O)(=O)N2C3CCC2CC(NC(=O)NC2CCCCC2)C3)cc1 (configuration not stated)	0	0	0	58[fluorescence artefact?]
CC1CCN(S(=O)(=O)c2ccc(NC(=O)CN3CCOCC3)cc2)CC1	0	0	0	0
Cc1cccc(-n2nnnc2SCC(=O)c2cc(C)n(CC3CCCO3)c2C)c1 (configuration not stated)	-	0	0	0
O=C(COC(=O)Cc1ccsc1)NC1CCCCCC1	0	0	0	0
Cc1ccc(S(=O)(=O)CCC(=O)OCC(=O)Nc2ncc(Cl)cc2Cl)cc1	0	0	0	0
CCN1C(=O)/C(=C2\C=Cc3ccccc3N2CC)SC1=S	0	-	-	-
COc1cc(NC(=O)c2ccc(Br)o2)c(C(=O)O)cc1OC	0	0	0	0
CC(=O)c1c(COC(=O)c2ccco2)nc2ccccc2[n+]1[O-]	-	0	63.6	61.2
O=C(Nc1ccc(Cl)cn1)c1cc2ccccc2o1	0	0	0	0
O=C(Cn1ncn2c(cc3ccccc32)c1=O)NCc1ccco1	0	0	57[fluorescence artefact?]	0
COc1cc(C(=O)Nc2cccc(-c3nc4cc(C)ccc4o3)c2C)cc(OC)c1OC	0	0	0	0
Cc1nc(C)c2c(=O)cc(-c3ccccc3)[nH]c2n1	0	0	0	0
CC(=O)Nc1ccc(S(=O)(=O)N2CCN(C(C)CCc3ccccc3)CC2)cc1 (configuration not stated)	0	0	0	0
SMILES	FAK blocker	ERa coact pot	ERa coact inh	ERb coact inh
COc1cc(C(=O)Nc2cccc(-c3nc4cc(C)ccc4o3)c2)cc(OC)c1OC	-	252[fluorescence artefact?]	72[fluorescence artefact?]	0
Cc1ccc(-c2nnc3sc(-c4ccc5c(c4)OCCO5)nn23)cc1	0	303	0	0
CCN1CCN(c2ccc(NC(=O)c3cccc4ncccc34)cc2)CC1	0	0	50[fluorescence artefact?]	63[fluorescence artefact?]
COc1ccc(-c2nnc3sc(COc4ccccc4)nn23)cc1	-	0	0	0
CC(NC(=O)CSc1nnc(-c2cc3cc(Cl)ccc3o2)n1C)c1ccccc1 (configuration not stated)	0	0	0	0
COC(=O)c1ccc(CSc2nc3c(cnn3-c3ccc(C)c(C)c3)c(=O)[nH]2)o1	0	0	80	0
COc1cc2[nH]c(=O)n(CCC(=O)N3CCN(c4cccc(C)c4C)CC3)c(=O)c2cc1OC	0	0	53[fluorescence artefact?]	0
CCN(CC)S(=O)(=O)c1cccc(-c2nnc(SCCCC(=O)c3ccccc3)o2)c1	0	0	0	0
Nc1ccc2oc(-c3ccc4nc[nH]c4c3)nc2c1	0	0	77[fluorescence artefact?]	0
